In article PMC4336329 (PLoS ONE, 2015):
Hit rate of the full screen: of about 310,000 compounds, about 14,000 (4.5%) showed an effect of 50% or more. Effects have a minus sign here. Only a selection was taken, and strong results are over-represented in it overall.

Target: human ether-à-go-go-related gene (hERG) potassium channel (human, UniProt Q12809)
Test: primary screen, population patch clamp on CHO cells stably expressing hERG; higher = less effect of the substance
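Also: peak tail current of the secondary pulse compared with the same well before compound.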

Chain of human ether-à-go-go-related gene (hERG) potassium channel (Q12809 whole entry, looked up): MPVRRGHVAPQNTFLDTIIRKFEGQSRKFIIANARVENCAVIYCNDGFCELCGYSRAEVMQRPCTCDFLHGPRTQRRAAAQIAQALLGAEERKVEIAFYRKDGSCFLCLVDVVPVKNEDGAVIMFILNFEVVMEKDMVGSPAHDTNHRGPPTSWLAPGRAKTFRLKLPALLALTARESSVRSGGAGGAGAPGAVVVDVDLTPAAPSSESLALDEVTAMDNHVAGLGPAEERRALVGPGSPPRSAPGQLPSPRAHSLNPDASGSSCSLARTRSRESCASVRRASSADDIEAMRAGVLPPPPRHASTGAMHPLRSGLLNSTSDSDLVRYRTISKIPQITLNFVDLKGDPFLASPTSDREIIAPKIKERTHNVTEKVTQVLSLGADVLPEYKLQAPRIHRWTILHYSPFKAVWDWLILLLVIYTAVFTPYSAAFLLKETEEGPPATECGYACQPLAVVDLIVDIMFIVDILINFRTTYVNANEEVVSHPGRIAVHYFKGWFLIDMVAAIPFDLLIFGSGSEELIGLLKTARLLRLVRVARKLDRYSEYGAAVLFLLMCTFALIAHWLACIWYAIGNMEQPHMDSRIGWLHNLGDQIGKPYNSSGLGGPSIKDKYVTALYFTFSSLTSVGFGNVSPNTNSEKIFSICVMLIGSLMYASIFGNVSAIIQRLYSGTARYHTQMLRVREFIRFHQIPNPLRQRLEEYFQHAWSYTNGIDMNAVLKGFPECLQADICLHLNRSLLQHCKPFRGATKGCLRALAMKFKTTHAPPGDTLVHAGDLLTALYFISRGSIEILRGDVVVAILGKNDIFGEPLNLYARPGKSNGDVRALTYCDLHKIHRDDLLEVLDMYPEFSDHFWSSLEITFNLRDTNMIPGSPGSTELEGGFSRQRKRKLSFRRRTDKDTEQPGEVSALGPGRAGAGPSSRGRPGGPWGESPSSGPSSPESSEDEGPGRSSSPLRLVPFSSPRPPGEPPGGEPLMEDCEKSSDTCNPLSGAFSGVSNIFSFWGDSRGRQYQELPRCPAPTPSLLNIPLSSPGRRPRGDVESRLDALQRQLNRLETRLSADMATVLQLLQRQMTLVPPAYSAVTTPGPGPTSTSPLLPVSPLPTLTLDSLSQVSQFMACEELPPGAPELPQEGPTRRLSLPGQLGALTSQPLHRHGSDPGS

| SMILES | hERG current change (%, negative = inhibition) at 10uM |
| --- | --- |
| CC1(C)CC2CC(C)(CN2C(=O)c2ccc([N+](=O)[O-])cc2)C1 (centres unmarked) | -62.4% |
| O=C(O)c1ccccc1N1C(=O)C2C3c4ccccc4C(Br)(c4ccccc43)C2C1=O (centres unmarked) | 18.4% |
| Cc1ccc(CN2CCN(CC(=O)N/N=C/c3c[nH]c4ccccc34)CC2)cc1 | -36.3% |
| O=C(O)CCC(=O)N1CCC(n2nnc3cc(C(F)(F)F)ccc32)CC1 | 10.5% |
| COc1ccc(CN2C(=O)Cc3c2nc(N)c2c(N)nc(N4CCOCC4)c(C#N)c32)cc1 | -36.8% |
| CC(=O)c1ccc(NC(=O)c2ccc3c(=O)n4c(nc3c2)CCCCC4)cc1 | -5.23% |
| Cc1ccc(-n2cc(CN(C)Cc3nccn3C)c(-c3ccc(F)cc3)n2)cc1 | -37.6% |
| O=C(c1ccc2c(=O)n3c(nc2c1)CCC3)N1CCN(S(=O)(=O)c2cccc(F)c2)CC1 | -4.8% |
| Cc1ccc(Nc2cc(C)nc3nc(C)nn23)c(C)c1 | 9.08% |
| Cc1ccc(OCCSc2nnc(-c3ccncc3)n2C)cc1 | -28.9% |
| O=C(/C=C/c1ccc(O)c(O)c1)NC(=O)c1ccccc1O | 6.74% |
| Cn1nc(C(=O)N2CCN(c3ccc([N+](=O)[O-])cc3)CC2)c2c1-c1ccccc1S(=O)(=O)C2 | -31.4% |
| CCc1ccc(-c2cc3c(=O)n(CC(=O)NCCCN4CCN(Cc5ccccc5)CC4)nc(C)n3n2)cc1 | -22.7% |
| O=C(Nc1ccccc1N1CCCCC1)C1CCN(C(=O)c2ccc(Cl)cc2)CC1 | -69.9% |
| O=C(CCS(=O)(=O)c1ccccc1)N1CCN(c2cccc(C(F)(F)F)c2)CC1 | -43.1% |
| COc1ccc(-c2cc(C3CCN(C(=O)OC(C)(C)C)CC3)[nH]n2)cc1 | -26.4% |
| CCN(CC)CCn1c2c(c(SCC(=O)Nc3ccc(C(C)C)cc3)nc1=O)CCCC2 | -68.3% |
| C(=N\N1CCN(Cc2cccc3ccccc23)CC1)/c1cccnc1 | -1.95% |
| CC(O)CNc1nc2c(c(=O)n(C)c(=O)n2C)n1Cc1cccc(C(F)(F)F)c1 (centres unmarked) | -12.9% |
| CCCCCOc1ccc(NC(=O)C(=O)NCC2CCCN2CC)cc1 (centres unmarked) | -77.9% |
| CN(C)CCN(C(=O)c1cccc(N2C(=O)CCC2=O)c1)c1nc2ccc(Br)cc2s1.Cl | -48.7% |

| SMILES | hERG current change (%, negative = inhibition) at 10uM |
| --- | --- |
| COc1cc(OC)c(NC(=O)CCCn2c(=O)oc3ccccc32)cc1Cl | 9.61% |
| Cc1cc(C)cc(NC(=O)C(OC(=O)c2cc[n+]([O-])cc2)c2ccccc2)c1 (centres unmarked) | -74% |
| CCOC(=O)c1cc(-c2cccnc2)nn1-c1ccccc1 | 9.52% |
| Cc1ccc(S(=O)(=O)NCc2ccc(N3CCN(C(=O)OC(C)(C)C)CC3)cc2)cc1 | 9.55% |
| O=C(NCc1ccccn1)Nc1cccc([N+](=O)[O-])c1 | 11.6% |
| CCN(Cc1ccccc1)C(=O)c1cc(COc2c(F)cccc2F)on1 | 3.85% |
| CCN(CC(=O)NC(=O)NC1CCCCC1)Cc1nc2ccccc2c(=O)[nH]1 | -8.1% |
| CN(c1ccc(C(=O)N2CCCCCC2)cc1)S(=O)(=O)c1ccc(Cl)cc1 | -63% |
| Cn1c(N)c(C(=O)COC(=O)c2ccc([N+](=O)[O-])o2)c(=O)n(C)c1=O | -34.6% |
| CCCc1cc(Nc2cccc(OC)c2)n2ncnc2n1 | -28.5% |
| COc1cc(NC(=O)C2=C(C)OCCS2)c(Cl)cc1C(=O)NCCN1CCN(C)CC1 | -47.1% |
| CCOc1ccccc1C(=O)Nc1cc(C)ccc1NC(=O)c1ccco1 | -75.3% |
| Cc1ccccc1C(=O)Nc1nnc(CC(=O)N/N=C/c2cn(Cc3ccccc3)c3ccccc23)s1 | 12.6% |
| CCCCCCC[n+]1ccc(-c2cc[n+](CCCCCCC)cc2)cc1.[I-] | 9.12% |
| Cn1c(=O)[nH]c(=O)c2c1nc(N(CCO)Cc1ccccc1)n2CCCc1ccccc1 | -64.6% |
| CCCCCCn1cc(C(=O)OCC)c(=O)c2cc(F)c(F)cc21 | -52.6% |
| CC(=O)Nc1nonc1-c1nc2ccccc2n1Cc1ccccc1 | 13.2% |
| COc1ccc(S(=O)(=O)Nc2c(NC3CCCCC3)c3ccccc3oc2=O)cc1 | -45.2% |
| Cc1nc(Nc2ccc(S(N)(=O)=O)cc2)sc1-c1ccccc1 | 12.9% |
| COc1ccccc1N1CCN(CC(O)COc2ccc3c(c2)CCC3)CC1.Cl (centres unmarked) | -74.2% |
| O=C(c1cccs1)c1coc2ccc(O)c(CN3CCOCC3)c12 | -69.1% |

| SMILES | hERG current change (%, negative = inhibition) at 10uM |
| --- | --- |
| COc1ccc(C(CNC(=O)c2cc3ccccc3o2)N2CCCC2)cc1 (centres unmarked) | -38.6% |
| c1ccc(-c2nc3ccccc3s2)nc1 | 4.67% |
| Br.CCOC(=O)CN1C2=NCCN2c2ccccc21 | 18.1% |
| CC1CCN(C2=NN3C(=N)/C(=C\c4ccc(OC(=O)c5ccco5)cc4)C(=O)N=C3S2)CC1 | 12.6% |
| CCCN1CCC(NCc2cn(C)nc2-c2ccc(Oc3ccccc3)cc2)CC1 | -66.1% |
| CCOC(=O)c1c(NC(=O)CSc2ncccn2)sc2c1CC(C)(C)NC2(C)C | -55.9% |
| Oc1ccc(/C=N/N2CCN(Cc3ccccc3)CC2)cc1 | 7.33% |
| CCCCCOc1ccc(CSCCNC(=S)Nc2ccccc2)cc1 | -5.94% |
| Cc1cccn2c(=O)c(C(=O)NC3CCCCC3)c(O)nc12 | 31.3% |
| CCOc1ccc(NC(=S)NC(=O)/C=C/c2ccc(OC)cc2)c([N+](=O)[O-])c1 | 7.26% |
| O=C(Nc1ccc(C(F)(F)F)cc1)C1(c2ccccc2)CC1 | -15.2% |
| Cc1cc(Nc2ccccc2O)c2ccccc2n1.Cl | -18.6% |
| Brc1cccc(CNc2nc3ccccc3n2CCN2CCOCC2)c1 | -76.3% |
| O=C(Nc1ccccc1N1CCCC1)c1ccc([N+](=O)[O-])o1 | 5.51% |
| CCSC1=NCCN1C(=O)c1c(-c2ccccc2Cl)noc1C | -20.6% |
| Cc1ccc(-c2sc(-c3ccccc3)nc2CC(=O)Nc2ccccc2F)cc1 | 6.09% |
| CSc1ccc(C(=O)C2CCCN(Cc3ccn[nH]3)C2)cc1 (centres unmarked) | -26.6% |
| O=C(NC1CCCCCC1)c1c(O)c2ccccc2[nH]c1=O | 8.34% |
| CN(NC(=O)c1ccccc1Cl)c1ncc(C(F)(F)F)cc1Cl | -1.95% |
| COc1ccc(OC)c(CN2CCCC(C(=O)c3sccc3C)C2)c1 (centres unmarked) | -63.9% |
| CC(NCC(O)COc1ccc(Br)cc1)c1ccccc1.Cl (centres unmarked) | 0.452% |

| SMILES | hERG current change (%, negative = inhibition) at 10uM |
| --- | --- |
| COc1ccc(CNc2ncc(-c3cccc([N+](=O)[O-])c3)n2C)c(OC)c1OC.O=C(O)C(=O)O | -47.5% |
| CCCCC(=O)N1CCN(c2nc3ccc(Cl)cc3s2)CC1 | -71.1% |
| CC(=O)n1cc([C@H]2C=C(C(=O)N3CCN(Cc4ccc5c(c4)OCO5)CC3)O[C@@H](OCc3ccc(CO)cc3)C2)c2ccccc21 | 3.43% |
| COc1ccc(S(=O)(=O)N2CCN(Cc3ccc4c(c3)OCO4)CC2)cc1F | -30.5% |
| COc1ccc(C(CNC(=O)COc2ccc(F)cc2Br)N2CCCC2)cc1 (centres unmarked) | -64.5% |
| CCOC(=O)c1cnc(-n2nc(C)cc2C)nc1NCCc1ccccc1 | -51.6% |
| CN(C)c1ccc(C(CC(=O)O)NC(=O)c2ccc(Cl)cc2)cc1 (centres unmarked) | -9.38% |
| CCOC(=O)c1c(C)oc2ccc(OS(C)(=O)=O)cc12 | 1.04% |
| C[n+]1c(-c2ccccc2)cc(-c2ccc(O)cc2)cc1-c1ccccc1.[O-][Cl+3]([O-])([O-])[O-] | -61.4% |
| O=C1c2ccccc2NC(c2ccc(F)cc2)N1Cc1ccccc1 (centres unmarked) | -9.65% |
| CC(C)(C)c1ccc(NC(=O)CNC2CCCc3ccccc32)cc1.Cl (centres unmarked) | 2.24% |
| O=C(c1ccc2nc[nH]c2c1)N1CCN(c2cccc(C(F)(F)F)c2)CC1 | -11.4% |
| O=C(CCC1CCCCC1)NCc1ccccn1 | -10.8% |
| CCCCC1=C([O-])C2N=CC=CC2=[N+](c2ccccn2)C1=O (centres unmarked) | 0.715% |
| Brc1ccc(CN2CCN(c3ccccn3)CC2)s1 | -5.6% |
| O=C(NCCNc1ccnc2cc(Cl)ccc12)c1ccccc1F | -66.4% |
| COC(=O)c1ccc(COc2ccc(/C=N/NC(N)=S)cc2)o1 | -5.9% |
| CCOC(=O)c1cnc2c(cnn2C)c1NCCCn1ccnc1 | -35.9% |
| CCN(CC)S(=O)(=O)c1cccc(NC(=O)CNC2CCCCCC2)c1.O=C(O)C(=O)O | -60.8% |
| COc1ccc(C(C(=O)NC2CCCC2)N(C(=O)c2ccoc2C)c2cc(C)cc(C)c2)cc1 (centres unmarked) | -10.9% |
